Compound activity deposited in PubChem by National Center for Advancing Translational Sciences (NCATS).
ALDH1A1 inh: qHTS Assay for Inhibitors of Aldehyde Dehydrogenase 1 (ALDH1A1); Purified ALDH1A1, NADH fluorescence, propionaldehyde substrate; Aldehyde dehydrogenase 1A1 (Homo sapiens), P00352; hit rate 7.3% among 220,000; Potency, µM (series often up to 75.3 µM), inactives show top-dose activity, negative = inhibition, most hits filed as inhibitors;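 also: plate controls were no enzyme wells and a reference inhibitor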
Tau fluor counter: Counterscreen qHTS for Inhibitors of Tau Fibril Formation, Fluorescence Polarization; hit rate 0.93% among 280,000; tau K18 P301L Alexa594 fluorescence, heparin fibrillization; AID 1463, 2008; Potency, µM (series often up to 57.7 µM), inactives show at the top dose activity change, negative = decrease; active = well fitted curve in the direction sought with a large enough effect; inconclusive = small, poorly fitted or top-dose-only effect, or another doubt; inactive = no such curve, though single readings can be large; an effect the other way counts as inactive or inconclusive; also: nearly all actives have a fitted effect of over 55% in size
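Human tau K18 P301L (15 uM unlabeled, 0.24 uM Alexa 594-labeled) in 100 mM sodium acetate pH 7 with 20 uM heparin, 6 hr at 37 C. ThT 30 uM added, 1 hr ambient; Alexa 594 FP and total fluorescence read at 555/632 nm.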
Tau ThT inhib: qHTS for Inhibitors of Tau Fibril Formation, Thioflavin T Binding | Microtubule-associated protein tau (Homo sapiens), P10636 | recombinant tau K18 P301L (four-repeat tau fragment), heparin-induced fibrillization, ThT fluorescence | hit rate 2.1% among 270,000 | Potency, µM (series often up to 57.4 µM), inactives show at the highest dose activity, negative = inhibition, hits mostly inhibitors; active = well fitted curve in the direction sought with a large enough effect; inconclusive = small, poorly fitted or top-dose-only effect, or another doubt; inactive = no such curve, though single readings can be large; an effect the other way counts as inactive or inconclusive; also: nearly all actives have a fitted effect of over 55% in size
Target sequence (P10636 561-689 P618L limits assumed): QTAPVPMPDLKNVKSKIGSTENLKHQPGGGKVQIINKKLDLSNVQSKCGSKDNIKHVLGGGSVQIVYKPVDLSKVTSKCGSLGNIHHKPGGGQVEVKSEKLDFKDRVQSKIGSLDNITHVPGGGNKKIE
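Recombinant human tau K18 fragment […] carrying P301L, 15 uM unlabeled plus 0.24 uM Alexa 594-labeled, was fibrillized with 20 uM heparin in 100 mM sodium acetate pH 7 for 6 hr at 37 C; 30 uM ThT fluorescence read after 1 hr.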
Tau FP inhib: qHTS for Inhibitors of Tau Fibril Formation, Fluorescence Polarization | hit rate 0.39% among 280,000 | AID 1468, 2008 | Potency, µM (series often up to 57.7 µM), for inactives: at the top dose activity, negative = inhibition, actives largely listed as inhibitors | K18 P301L tau heparin fibrillization, Alexa594 FP, 6 h; active = well fitted curve in the direction sought with a large enough effect; inconclusive = small, poorly fitted or top-dose-only effect, or another doubt; inactive = no such curve, though single readings can be large; an effect the other way counts as inactive or inconclusive; also: nearly all actives have a fitted effect of over 55% in size
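Compound effects on tau fibrillization are measured by Alexa 594 fluorescence polarization (ex 555, em 632 nm). K18 P301L tau is used at 15 uM with 0.24 uM labeled tracer, and 20 uM heparin induces aggregation over 6 hr at 37 C.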
HPGD inh: qHTS Assay for Inhibitors of HPGD (15-Hydroxyprostaglandin Dehydrogenase). 15-hydroxyprostaglandin dehydrogenase [NAD(+)] (Homo sapiens), P15428. Potency, µM, for inactives: at the top dose activity change, negative = inhibition, usual class: inhibitors. purified HPGD, NADH fluorescence kinetic, PGE2 substrate. hit rate 4.3% among 150,000
Target sequence (P15428 whole entry, looked up): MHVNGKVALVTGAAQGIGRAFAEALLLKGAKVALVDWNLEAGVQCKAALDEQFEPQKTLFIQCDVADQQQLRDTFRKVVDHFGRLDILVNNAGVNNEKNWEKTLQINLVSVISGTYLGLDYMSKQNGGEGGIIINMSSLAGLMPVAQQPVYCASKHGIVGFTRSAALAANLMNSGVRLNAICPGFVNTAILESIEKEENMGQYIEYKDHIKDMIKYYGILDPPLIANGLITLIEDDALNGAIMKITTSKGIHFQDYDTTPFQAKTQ
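20 nM HPGD preincubated 15 min at room temperature with compound in 50 mM Tris-HCl pH 8, 0.01% Tween 20. Started with 1 mM NAD+ and 30 uM prostaglandin E2; NADH fluorescence (360/450 nm) read 5 times over 30-s intervals, last minus first.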
KDM4E inh: qHTS Assay for Inhibitors of Human Jumonji Domain Containing 2E (JMJD2E); Potency, µM (doses to about 57.1 µM), without a hit: at the highest dose activity change, negative = inhibition, usual class: inhibitors; JMJD2E catalytic domain, FDH-coupled NADH fluorescence (FDH is formaldehyde dehydrogenase); hit rate 1.6% among 230,000;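 also: 0% = wells with enzyme and -100% = buffer wells without enzyme; nearly all actives have a fitted effect of over 50% in size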
The depositor's hits bear a star; [ ] = remark or other dose. An excerpt weighted towards active compounds, which were near 9.9% of everything screened. Unless noted, calls follow the shape of the dose curve; as a rule, active = well fitted inhibition curve with a large enough effect (not every such curve was filed as active); inconclusive = small, poorly fitted or top-dose-only effect, or another doubt; inactive = no such curve, though single readings can be large or run the other way. Unless noted, % is scaled to controls: 0 for no effect and ±100 for the full control effect; potency is read from the fitted curve at half-maximal effect.

`Nc1c(-c2cccc([N+](=O)[O-])c2)nc2ccccn12` gave ALDH1A1 inh 7.5µM*, Tau fluor counter -9%, Tau ThT inhib -7%, Tau FP inhib -5%, HPGD inh -22% and KDM4E inh 0%.
`COc1ccc(Cl)cc1C(=O)Nc1ccc(-c2nnc3n2CCCCC3)cc1` gave Tau fluor counter -5%, Tau ThT inhib -1% and Tau FP inhib 10%.
`Oc1ccc(Br)cc1C=Nc1ccc(Cl)cc1` gave ALDH1A1 inh 7%, Tau fluor counter -5%, Tau ThT inhib -5%, Tau FP inhib -4% and KDM4E inh -8%.
For O=C(Cn1c(=O)n(Cc2ccc(Cl)cc2)c(=O)c2cccnc21)Nc1ccccc1C(F)(F)F the results were Tau fluor counter 3%, Tau ThT inhib 6% and Tau FP inhib -17%.
For Cc1cccc(-c2nnc(SCC(=O)C(C)(C)C)n2C)c1 the results were ALDH1A1 inh 11µM*, Tau fluor counter -18%, Tau ThT inhib -6%, Tau FP inhib -5% and KDM4E inh -20%.
Screening O=C(O)c1cccc(NC(=S)N/N=C/c2cccc(O)c2)c1 returned ALDH1A1 inh -8%, Tau fluor counter -1%, Tau ThT inhib inconclusive, Tau FP inhib 5% and KDM4E inh -5%.
Screening Cc1ccc(CC2CC(=O)N(CCc3ccccc3)C2=O)cc1 (stereo not given) returned ALDH1A1 inh -1%, Tau fluor counter -8%, Tau ThT inhib -9%, Tau FP inhib -1% and KDM4E inh -1%.
`CC1CCCCC1NC(=O)C1CCC(CNc2c(N3CCCCC3)c(=O)c2=O)CC1` (stereo not given) gave Tau fluor counter 0%, Tau FP inhib 4% and KDM4E inh 3%.
For Nc1ccc2nc(-c3ccc(Cl)cc3)[nH]c2c1 the results were ALDH1A1 inh inconclusive, Tau fluor counter 25µM*[quencher], Tau ThT inhib 14µM*, Tau FP inhib 7%, HPGD inh inconclusive and KDM4E inh inconclusive.
COc1ccc(C(=O)NC(=S)NCCc2ccccc2)cc1 was read as ALDH1A1 inh 14µM*, Tau fluor counter -18%, Tau ThT inhib -11%, Tau FP inhib -11% and KDM4E inh 5%.
COc1cccc(-c2cc(C(=O)N/N=C/c3ccccc3O)[nH]n2)c1 was read as ALDH1A1 inh 2% and HPGD inh -3%.
`C[C@@H](CSC(=N)N)C(N)=O` gave ALDH1A1 inh 6%[13.5 µM] and HPGD inh -4%.
C/C(=N\NC(=O)CSCc1ccc([N+](=O)[O-])cc1)c1ccccc1O was read as ALDH1A1 inh -7%, Tau fluor counter -24%, Tau ThT inhib inconclusive, Tau FP inhib 0%, HPGD inh -18% and KDM4E inh 25µM*.
For CN(C)c1ccc(S(=O)(=O)NCC(=O)OCC(=O)Nc2cc(Cl)cc(Cl)c2)cc1[N+](=O)[O-] the results were ALDH1A1 inh 14µM*, Tau fluor counter inconclusive, Tau ThT inhib 28µM*, Tau FP inhib inconclusive, HPGD inh -3% and KDM4E inh inconclusive.
`O=C(N/N=C1\CC2CC=CC12)c1ccc(Br)cc1` (stereo not given) gave ALDH1A1 inh -15%, Tau fluor counter 4%, Tau ThT inhib -17%, Tau FP inhib 0% and KDM4E inh 42%.
